Source: publication PMC4552634, “A New Set of Chemical Starting Points with Plasmodium falciparum Transmission-Blocking Potential for Antimalarial Drug Discovery” (PLoS ONE, 2015)
Hit rate of the full screen: of about 13,000 compounds, about 3,200 (25%) showed an effect of 50% or more. The list shows a part of the results.

Test system: P. falciparum stage V gametocytes
Design: BacTiter-Glo ATP luminescence viability of purified stage V gametocytes in 384-well plates, per cent inhibition versus DMSO
Conditions: 48 h, 5 µM; inhibitor

Row | SMILES | % Inhibition
1 | CCCCN(CCCC)C(=NC(=N)NCc1ccc(Cl)c(Cl)c1)NCCCCCCNC(=NC(=N)NCc1ccc(Cl)c(Cl)c1)N(CCCC)CCCC [TCMDC-131821] | 116.7%
2 | CCCCN(Cc1cnccc1-c1ccc(Br)cc1)c1ccc(C(O)(C(F)(F)F)C(F)(F)F)cc1 [TCMDC-135242] | 23.71%
3 | CN1CCN(c2cc(NC(=O)c3ccc(-c4ccc(C#N)cc4)cc3)ccc2Cl)CC1 [TCMDC-138670] | -41.42%
4 | CCOc1ccc(Nc2cc(C)nc(Nc3ccc(OCC)cc3)n2)cc1 [TCMDC-125772] | -32.28%
5 | Cc1cccn2c(=O)c3cc(C(=O)NC(C)c4ccccc4)c(=N)n(CCN4CCOCC4)c3nc12 (stereo not shown) [TCMDC-125137] | 27.67%
6 | CCCCCOc1ccc(NC2=CC(=O)C(=O)c3ccccc32)cc1 [TCMDC-125724] | -1.294%
7 | c1ccc(Oc2ccc(Nc3nncc4ccccc34)cc2)cc1 [TCMDC-137229] | 25.45%
8 | CNCCCCCCOc1ccc(CC(C)NCC(O)c2cccc(C(F)(F)F)c2)cc1 (stereo not shown) [TCMDC-131523] | 111.6%
9 | N#Cc1ccc(N(CCCO)Cc2ccccc2C(F)(F)F)cc1C(F)(F)F [TCMDC-134689] | 3.655%
10 | CCN(CC)CCCC(C)Nc1ccnc2[nH]c3ccccc3c12 (stereo not drawn) [TCMDC-131826] | 12.54%
11 | CC(=O)CCc1ccc(OCCN(Cc2ccccc2C(F)(F)F)c2ccc(C#N)c(C(F)(F)F)c2)cc1 [TCMDC-135737] | 23.15%
12 | c1ccc(-c2ccc(CNCCCNc3nc4ccccc4[nH]3)cc2)cc1 [TCMDC-136061] | 54.24%
13 | CC1(C)CCCN(Cc2c(O)ccc3c(=O)c(-c4nc5ccccc5s4)c(N)oc23)C1 [TCMDC-124009] | -3.964%
14 | CS(=O)(=O)Cc1ccc(Nc2nccc(-c3c(-c4cccc(NC(=O)C5CCCCC5)c4)nn4ncccc34)n2)cc1 [TCMDC-135812] | -14.86%
15 | COc1cc(CN2CCN(c3ccnc(N(C)C4CCN(C)CC4)n3)CC2)cc(Cl)c1O [TCMDC-125096] | -14.35%
16 | CCn1c(Sc2ccc(C#N)c([N+](=O)[O-])c2)nnc1-c1ccc(Cl)cc1 [TCMDC-135597] | 65%
17 | Cc1nc2ccc(S(=O)(=O)Nc3ccc(C(=O)N[C@@H](CCC(=O)O)C(=O)O)cc3)cc2c(=O)[nH]1 [TCMDC-137978] | -10.92%
18 | COc1ccc2ncc(F)c(CCN3CC(O)C(CNCc4ccc5oc(=O)ccc5c4)C3)c2n1 (stereo not shown) [TCMDC-136499] | 11.09%
19 | Cc1cc(-c2c[nH]c3ncc(-c4cccc5ncccc45)cc23)ccc1C(=O)O.O=C(O)C(F)(F)F [TCMDC-136377] | 16.5%
20 | CC1CN(CCCn2c3ccccc3c3ccc(C(=O)CCCN(C)C)cc32)CC(C)N1 (stereo not shown) [TCMDC-137742] | 88.42%
21 | COc1ccc(OCCCCON2C(N)=NC(N)=NC2(C)C)cc1 [TCMDC-131732] | 29.82%
22 | Cc1cccc2nc(-c3cccc(-c4ccc(C(=O)NCc5ccccc5S(C)(=O)=O)cc4)c3)[nH]c12 [TCMDC-132505] | 5.091%
23 | CCCCc1ccc(-c2ccc3[nH]c(C)c(Br)c(=O)c3c2)cc1 [TCMDC-135463] | 34.89%
24 | NC(=O)c1cccc(-n2ccc3cc(CNC4Cc5ccccc5C4)ccc32)c1 [TCMDC-133416] | 99.63%
25 | FC(F)(F)c1ccc2nc(-c3ccc(-c4ccc(CNCCN5CCNCC5)cc4)cc3)[nH]c2c1 [TCMDC-132865] | 81.47%
